Results taken from PubChem BioAssay (NCATS).
Inconclusive results are not listed. Active and inactive are the calls of the source. Calls follow the shape of the dose curve; as a rule, active = well fitted inhibition curve with a large enough effect; inconclusive = small, poorly fitted or top-dose-only effect, or effect the other way; inactive = flat fitted curve, though single readings scatter.

Target: ATP-dependent 6-phosphofructokinase (Trypanosoma brucei brucei) (UniProt O15648)
Assay: qHTS Assay to Find Inhibitors of T. brucei phosphofructokinase: hit validation (AID 492961);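 also: luminescence reports ADP formed as PFK phosphorylates fructose-6-phosphate with ATP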
Conditions: T. brucei PFK, ADP-Glo luminescence; series mostly up to 51.4 µM
Method in brief: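 Inhibition of parasite PFK is measured as reduced ADP formation, quantified via luciferase after ATP depletion. Assay used 0.1 mM ATP, 0.5 mM F6P, 1.25 nM enzyme, 45 min incubation.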

Sequence of ATP-dependent 6-phosphofructokinase (Trypanosoma brucei brucei) (O15648 whole entry, looked up): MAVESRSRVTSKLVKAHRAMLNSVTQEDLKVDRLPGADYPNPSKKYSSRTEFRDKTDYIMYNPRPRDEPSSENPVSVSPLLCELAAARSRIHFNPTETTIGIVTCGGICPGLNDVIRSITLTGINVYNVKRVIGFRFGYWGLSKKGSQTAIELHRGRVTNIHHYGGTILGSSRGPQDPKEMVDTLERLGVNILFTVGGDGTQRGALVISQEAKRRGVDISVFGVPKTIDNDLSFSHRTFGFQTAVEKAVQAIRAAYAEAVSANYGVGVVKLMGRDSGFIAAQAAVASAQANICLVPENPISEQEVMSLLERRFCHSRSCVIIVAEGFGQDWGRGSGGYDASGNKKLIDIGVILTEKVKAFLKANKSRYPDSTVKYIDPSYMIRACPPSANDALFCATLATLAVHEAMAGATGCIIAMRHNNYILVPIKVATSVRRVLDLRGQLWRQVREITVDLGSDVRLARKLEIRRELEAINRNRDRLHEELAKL

Which outcome does the source give for `O=C1C(CCC(O)c2ccc(F)cc2)C(c2ccc(O)cc2)N1c1ccc(F)cc1` (centres undefined) here?
Its outcome is “inactive”.

Which outcome does the source give for `COc1c(C)c2c(c(O)c1CC=C(C)CCC(=O)OCCN1CCOCC1)C(=O)OC2` here?
The outcome was “inactive”.

With `NS(=O)(=O)c1cc(Cl)c(Cl)c(S(N)(=O)=O)c1` as the compound, how does the outcome read?
Its outcome is “inactive”.

How did the outcome turn out when `CN1CCN2c3ncccc3Cc3ccccc3C2C1` (centres undefined) was run?
Its outcome is “inactive”.

With `CC(C)CN(C[C@@H](O)[C@H](Cc1ccccc1)NC(=O)O[C@H]1CO[C@H]2OCC[C@H]21)S(=O)(=O)c1ccc(N)cc1` as the compound, how does the outcome read?
Its outcome is “inactive”.

Which outcome does the source give for `CN1CC(=O)N2C(Cc3c([nH]c4ccccc34)[C@H]2c2ccc3c(c2)OCO3)C1=O` (some centres undefined) here?
The outcome was “inactive”.

How did the outcome turn out when `O=C(O)c1nc(=O)[nH]c(=O)[nH]1` was run?
Its outcome is “inactive”.

For `N#Cc1c(N(CC(=O)O)CC(=O)O)sc(C(=O)O)c1CC(=O)O`, which outcome is on record?
The outcome was “inactive”.

With `NCC1CCC(C(=O)O)CC1` (centres undefined) as the compound, how does the outcome read?
Its outcome is “inactive”.

For `N#CC(c1ccc(Cl)cc1)c1c(Cl)cc(-n2ncc(=O)[nH]c2=O)cc1Cl` (centres undefined), which outcome is on record?
The outcome was “inactive”.

How did the outcome turn out when `COc1ccnc(CS(=O)c2nc3ccc(OC(F)F)cc3[nH]2)c1OC` (centres undefined) was run?
The outcome was “inactive”.

Which outcome does the source give for `CS(=O)(=O)c1ccc(C2=C(c3ccccc3)C(=O)OC2)cc1` here?
The outcome was “inactive”.

`Clc1ccc(COC(Cn2ccnc2)c2ccc(Cl)cc2Cl)c(Cl)c1` (centres undefined) was tested. Which outcome did it give?
The outcome was “inactive”.

For `COc1cc2c(cc1OC)CC(=O)N(CCCN(C)C[C@H]1Cc3cc(OC)c(OC)cc31)CC2`, which outcome is on record?
The outcome was “inactive”.
